Inconclusive results are not listed. Active and inactive are the calls of the source. Calls follow the shape of the dose curve; as a rule, active = well fitted curve in the direction sought with a large enough effect; inconclusive = small, poorly fitted or top-dose-only effect, or another doubt; inactive = no such curve, though single readings can be large; an effect the other way counts as inactive or inconclusive. Non-standard residues stand in square brackets, D forms with d. Residues, ends and D or L forms follow the SMILES beside them. *: point of attachment. Nva = CCC[C@H](N)C(=O)O; Cbz = O=C(OCc1ccccc1)*
Assays:
[1] = qHTS of pediatric cancer cell lines to identify multiple opportunities for drug repurposing: Primary screen for SJ-GBM2 cells (AID 1347091)
Procedure, shortened: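 Cell viability, CellTiter-Glo luminescence; 500-1,000 cells/well, 8- or 11-point titration, 48 h compound exposure at 37 degrees C, 5% CO2. Controls: DMSO neutral, bortezomib 2.3 µM final as positive.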

[2] = qHTS of pediatric cancer cell lines to identify multiple opportunities for drug repurposing: Primary screen for A673 cells (AID 1347092); also: nearly all actives have a fitted effect of over 45% in size
Procedure, shortened: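 A673 cells (500-1,000 cells/well in growth media) were pre-incubated 5 h at 37 degrees C, then exposed to compounds for 48 h. Viability was read as CellTiter-Glo luminescence; concentration-response curves came directly from the primary screen.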

[3] = qHTS of pediatric cancer cell lines to identify multiple opportunities for drug repurposing: Primary screen for SK-N-MC cells (AID 1347093)
Procedure, shortened: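 Metabolically active cells were quantified by ATP-dependent luminescence (CellTiter-Glo, 15 min at room temperature) following 48 h treatment. Cells had been plated at 500-1,000 per well and settled for 5 h beforehand.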

[4] = qHTS of pediatric cancer cell lines to identify multiple opportunities for drug repurposing: Primary screen for BT-37 cells (AID 1347094)
Procedure, shortened: (§1)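 Following a 5-hour attachment period, cells at 500-1,000/well received compounds and were cultured for 48 hours. CellTiter-Glo was added and luminescence read to estimate viable, metabolically active cells.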

[5] = qHTS of pediatric cancer cell lines to identify multiple opportunities for drug repurposing: Primary screen for NB-EBc1 cells (AID 1347095)
Procedure, shortened: as §1

[6] = qHTS of pediatric cancer cell lines to identify multiple opportunities for drug repurposing: Primary screen for Saos-2 cells (AID 1347097); also: nearly all actives have a fitted effect of over 40% in size
Procedure, shortened: as §1

[7] = qHTS of pediatric cancer cell lines to identify multiple opportunities for drug repurposing: Primary screen for SK-N-SH cells (AID 1347098); also: nearly all actives have a fitted effect of over 65% in size
Procedure, shortened: (§2)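 Cells (500-1,000/well) rested 5 h, then received compounds for 48 h; metabolically active cells were measured by CellTiter-Glo luminescence. Final concentrations spanned up to 46 µM (MIPE, 11-point) or 0.59 nM-46 µM (NPC, 8-point) in primary screens, 11-point in follow-ups.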

[8] = qHTS of pediatric cancer cell lines to identify multiple opportunities for drug repurposing: Primary screen for NB1643 cells (AID 1347099); also: nearly all actives have a fitted effect of over 50% in size
Procedure, shortened: as §1

[9] = qHTS of pediatric cancer cell lines to identify multiple opportunities for drug repurposing: Primary screen for LAN-5 cells (AID 1347100)
Procedure, shortened: as §2

[10] = qHTS of pediatric cancer cell lines to identify multiple opportunities for drug repurposing: Primary screen for BT-12 cells (AID 1347101); also: nearly all actives have a fitted effect of over 25% in size
Procedure, shortened: as §2

[11] = qHTS of pediatric cancer cell lines to identify multiple opportunities for drug repurposing: Primary screen for Rh18 cells (AID 1347102); also: nearly all actives have a fitted effect of over 65% in size
Procedure, shortened: as §2

[12] = qHTS of pediatric cancer cell lines to identify multiple opportunities for drug repurposing: Primary screen for OHS-50 cells (AID 1347103); also: nearly all actives have a fitted effect of over 40% in size
Procedure, shortened: as §2

[13] = qHTS of pediatric cancer cell lines to identify multiple opportunities for drug repurposing: Primary screen for RD cells (AID 1347104); also: nearly all actives have a fitted effect of over 55% in size
Procedure, shortened: as §1

[14] = qHTS of pediatric cancer cell lines to identify multiple opportunities for drug repurposing: Primary screen for MG 63 (6-TG R) cells (AID 1347105); also: nearly all actives have a fitted effect of over 50% in size
Procedure, shortened: as §1

[15] = qHTS of pediatric cancer cell lines to identify multiple opportunities for drug repurposing: Primary screen for control Hh wild type fibroblast cells (AID 1347106); also: nearly all actives have a fitted effect of over 55% in size
Procedure, shortened: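 Viability after 48 h compound treatment at 37C, 500-1,000 cells/well, read as ATP luminescence with CellTiter-Glo. Primary screens used 11-point (MIPE, 0.78 nM-46 µM) or 8-point (NPC, 0.59 nM-46 µM) final concentrations; follow-up screens used 11-point dilutions.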

[16] = qHTS of pediatric cancer cell lines to identify multiple opportunities for drug repurposing: Primary screen for Rh30 cells (AID 1347107); also: nearly all actives have a fitted effect of over 75% in size
Procedure, shortened: as §2

[17] = qHTS of pediatric cancer cell lines to identify multiple opportunities for drug repurposing: Primary screen for Rh41 cells (AID 1347108); also: nearly all actives have a fitted effect of over 70% in size
Procedure, shortened: as §1

[18] = qHTS of pediatric cancer cell lines to identify multiple opportunities for drug repurposing: Primary screen for U-2 OS cells (AID 1347096); also: nearly all actives have a fitted effect of over 50% in size
Procedure, shortened: as §2

[19] = qHTS of pediatric cancer cell lines to identify multiple opportunities for drug repurposing: Confirmatory screen for A673 cells (AID 1347110); also: nearly all actives have a fitted effect of over 65% in size
Procedure, shortened: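 A673 cells seeded at 500-1,000 cells/well, rested 5 h, then dosed; primary MIPE 11-point (0.78 nM to 46 µM), NPC (0.59 nM to 46 µM); confirmatory 11-point. CellTiter-Glo luminescence after 48 h.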

[20] = qHTS of pediatric cancer cell lines to identify multiple opportunities for drug repurposing: Confirmatory screen for NB1643 cells (AID 1347109); also: nearly all actives have a fitted effect of over 45% in size
Procedure, shortened: as §2
Potency is read from the fitted curve at half-maximal effect.

Row | SMILES | Potency [1] | Potency [2] | Potency [3] | Potency [4] | Potency [5] | Potency [6] | Potency [7] | Potency [8] | Potency [9] | Potency [10] | Potency [11] | Potency [12] | Potency [13] | Potency [14] | Potency [15] | Potency [16] | Potency [17] | Potency [18] | Potency [19] | Potency [20]
1 | CCCCCCCCc1ccc(CCC(N)(CO)CO)cc1 | 14.8 µM (active) | 4.69 µM (active) | 1.87 µM (active) | 21.7 µM (active) | 16.6 µM (active) | 18.7 µM (active) | 34.1 µM (active) | 18.7 µM (active) | 26.4 µM (active) | 21.7 µM (active) | 16.6 µM (active) | 15.3 µM (active) | 8.33 µM (active) | 18.7 µM (active) | inactive | 18.7 µM (active) | 18.7 µM (active) | – | – | –
2 | CN1[C@H]2CC(OC(=O)[C@@H](CO)c3ccccc3)C[C@H]1[C@H]1O[C@H]12 (stereo partly drawn) | inactive | inactive | inactive | inactive | inactive | inactive | inactive | – | inactive | inactive | inactive | inactive | – | – | inactive | inactive | inactive | inactive | – | –
3 | O=c1[nH]c(=O)n([C@H]2C[C@@H](O)[C@@H](CO)O2)cc1C=CBr | inactive | inactive | inactive | inactive | inactive | inactive | – | inactive | inactive | – | inactive | inactive | inactive | inactive | inactive | inactive | inactive | inactive | – | –
4 | C=CCNC1=C2C[C@@H](C)C[C@H](OC)[C@@H](O)[C@@H](C)C=C(C)[C@H](OC(N)=O)[C@@H](OC)C=CC=C(C)C(=O)NC(=CC1=O)C2=O | 0.59 µM (active) | 1.48 µM (active) | 1.66 µM (active) | 0.193 µM (active) | 1.48 µM (active) | 1.66 µM (active) | 2.41 µM (active) | 1.48 µM (active) | 2.09 µM (active) | 19.3 µM (active) | 0.833 µM (active) | 1.22 µM (active) | 0.235 µM (active) | 23.5 µM (active) | – | 13.2 µM (active) | 3.72 µM (active) | – | 1.17 µM (active) | –
5 | c1cncc(CN2CCC(n3ncc4c(N5CCOCC5)nc(-c5ccc6[nH]ccc6c5)nc43)CC2)c1 | 3.32 µM (active) | 11.8 µM (active) | 7.43 µM (active) | 7.69 µM (active) | 4.69 µM (active) | – | 19.2 µM (active) | – | 14.8 µM (active) | 13.7 µM (active) | – | 2.17 µM (active) | – | 14.8 µM (active) | – | 14.8 µM (active) | 3.32 µM (active) | inactive | – | –
6 | CC(C=CC1=C(C)CCCC1(C)C)=CC=CC(C)=CC(=O)Nc1ccc(O)cc1 | 38.2 µM (active) | 2.7 µM (active) | 3.82 µM (active) | 17.7 µM (active) | 3.4 µM (active) | – | 55.5 µM (active) | 17.1 µM (active) | 3.4 µM (active) | 12.5 µM (active) | 42.9 µM (active) | 17.7 µM (active) | 34 µM (active) | 27 µM (active) | – | 42.9 µM (active) | 7.62 µM (active) | 42.9 µM (active) | 0.38 µM (active) | 42.7 µM (active)
7 | COc1ccc([C@@H]2CNC(=O)C2)cc1OC1CCCC1 | inactive | 0.743 µM (active) | 0.469 µM (active) | 27.3 µM (active) | inactive | – | 3.04 µM (active) | 1.32 µM (active) | inactive | – | – | inactive | – | 5.9 µM (active) | – | – | 3.72 µM (active) | inactive | – | –
8 | CCC[C@@H](C=O)NC(=O)[C@H](CC(C)C)NC(=O)[C@H](CC(C)C)NC(=O)OCc1ccccc1 (Cbz-Leu-Leu-[Nva]-aldehyde) | 0.296 µM (active) | 0.59 µM (active) | 0.105 µM (active) | 1.22 µM (active) | 0.372 µM (active) | 1.18 µM (active) | 1.36 µM (active) | – | 0.935 µM (active) | 2.17 µM (active) | 2.35 µM (active) | 1.53 µM (active) | 0.935 µM (active) | – | 5.26 µM (active) | 4.69 µM (active) | 2.35 µM (active) | 2.35 µM (active) | 1.17 µM (active) | 1.65 µM (active)
9 | C[C@H]1COc2c(N3CCN(C)CC3)c(F)cc3c(=O)c(C(=O)O)cn1c23 | inactive | inactive | inactive | inactive | inactive | inactive | inactive | – | inactive | inactive | inactive | inactive | inactive | inactive | inactive | inactive | inactive | inactive | – | –
10 | Nc1nc(=O)n([C@H]2CSC(CO)O2)cc1F (stereo partly drawn) | inactive | inactive | inactive | inactive | inactive | – | inactive | inactive | inactive | – | inactive | inactive | inactive | inactive | inactive | inactive | inactive | inactive | – | –
11 | Oc1ccc(-c2ccc(-c3cc(Nc4cccc(CNC5CC5)c4)n[nH]3)cc2)c(O)c1 | 1.48 µM (active) | 0.935 µM (active) | 0.372 µM (active) | 5.44 µM (active) | 2.96 µM (active) | 5.9 µM (active) | – | inactive | – | 7.69 µM (active) | – | 1.09 µM (active) | 10.5 µM (active) | – | inactive | – | 14.8 µM (active) | 5.9 µM (active) | 2.33 µM (active) | –

From PubChem BioAssay (NCATS)
